The compounds below were run on T1, DRAK2. Conditions: concentration: 1 μM, replicates: in singlicate; n = 1.
T1 construct: gene STK17B
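Also: KINOMEscan kinase panel screen.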

SMILES	%Inh [%]
COc1cc2ncnc(Nc3cccc(Br)c3)c2cc1OC.Cl [GI230329]	0
CS(=O)(=O)CCNCc1nc(-c2ccc3ncnc(Nc4ccc(OCc5ccccc5)c(Cl)c4)c3c2)cs1.Cl [GW582764]	0
COc1ccc2cc(-c3nc(-c4ccccc4C(C)C)[nH]c3-c3ccncc3)ccc2c1 [SB-660566]	0
COc1ccc(Nc2nccc(N3CCC(NC(=O)C(C)c4ccc(Cl)cc4)CC3)n2)cc1 (stereo not shown) [GSK1379812]	0
Cc1ccccc1-c1cc(-c2c[nH]nc2-c2ccccn2)ccn1 [GW680061]	0
CC[C@@H]1CO[C@H](C(=O)Nc2ccccc2)CN1c1cc(-c2ccc3c(N)n[nH]c3c2)nc(NC)n1 [GSK2376236]	68
O=C1NC(=O)C(c2ccc(Cl)cc2)=C1Nc1cccc(Cl)c1 [SB-317651]	0
Cc1c(Cn2c3ccccc3n3c(=O)cc(N4CCOCC4)nc23)cccc1C(F)(F)F [GSK2306394]	0
Cc1ccc(NC(=O)Nc2ccccc2F)cc1-c1ccc(C(=O)Nc2ccncc2)cc1 [GSK1398477]	0
O=c1cc(N2CCOCC2)nc2n(Cc3cccc(Cl)c3Cl)c3ccccc3n12 [GSK2299009]	0
CC(=O)c1c(C)c2cnc(Nc3ccn(C)n3)nc2n(C2CCCC2)c1=O	0
COc1cccc(CNC(=O)NC2CCN(c3ccnc(Nc4ccc(F)cc4)n3)C2)c1 (stereo not shown) [GSK1379723]	0
CC(=O)c1c(C)c2cnc(Nc3ccc(N4CCNCC4)cn3)nc2n(C2CCCC2)c1=O	5
COc1cccc(C2=C(Nc3cc(Cl)c(O)c(Cl)c3)C(=O)NC2=O)c1 [SB-390767]	0
Cc1ccccc1Cn1ccn2c(=O)cc(N3CCOCC3)nc12 [GSK2269905]	0
Fc1ccc(-c2nn3cccc(F)c3c2-c2ccncc2)cc1 [GW475620]	17
Cc1nccc(-c2c(-c3ccc(F)cc3)ncn2CCCN2CCOCC2)n1.Cl [SB-282975]	22
Cc1cccc2c(-c3ccncn3)c(-c3ccc(F)cc3)nn12 [GW515532]	0
COc1ccc(Nc2nccc(NCCNC(=O)Nc3cc(C)ccc3C)n2)cc1 [GSK1379899]	0

SMILES	%Inh [%]
Nc1nccc(-c2c(-c3ccc(F)cc3)ncn2C2CCN(Cc3ccccc3)CC2)n1 [SB-219980]	14
CS(=O)(=O)Cc1ccc(Nc2nccc(-c3c(-c4cccc(NC(=O)C5CCCCC5)c4)nn4ncccc34)n2)cc1 [GSK350559]	0
Cc1ccc(NC(=O)Nc2ccc(Cl)c(C(F)(F)F)c2)cc1-c1ccc(C(=O)Nc2ccncc2)cc1 [GSK1398470]	0
O=c1cc(N2CCOCC2)nc2n(Cc3ccccc3F)ccn12 [GSK2297428]	0
O=C(Nc1n[nH]c2nc(-c3ccco3)c(Br)cc12)C1CCN(Cc2ccccc2)C1.O=C(O)[C@H](O)[C@@H](O)C(=O)O (stereo not shown) [SB-742034]	13
CCn1c(-c2c(N)noc2C)nc2cnccc21 [SB-737856]	0
Cn1cnc2c(N)ncnc21 [SKF-97623]	0
O=C(Nc1n[nH]c2cc(-c3ccsc3)ccc12)C1CC1 [SB-732932]	0
CN1c2ccc(-c3ccc(C(N)=O)cc3)cc2-c2[nH]ncc2S1(=O)=O	15
Cl.Cl.Cl.N#Cc1ccc(CCNc2nccc(-c3cccc(CN4CCNCC4)c3)n2)cc1 [GSK2137462]	0
Cn1cncc1C(=O)NC1CCN(c2ccnc(Nc3ccc(F)cc3)n2)C1 (stereo not shown) [GSK1379717]	0
CS(=O)(=O)CCNCc1nc(-c2ccc3ncnc(Nc4ccc5c(cnn5Cc5ccccc5)c4)c3c2)cs1.Cl.Cl [GW569716]	21
Cc1cnc(N)c(/C=C/c2cncc(C(=O)NCCc3ccc(Cl)cc3Cl)c2)c1.Cl [GSK190937]	0
CNCc1ccc2nc(NC(=O)c3ccc(C(C)(C)C)cc3)cn2c1	24
CNc1cc(-c2ccc3c(N)n[nH]c3c2)nc(N)n1 [GSK2224810]	77
CNc1nc(-c2ccc3c(N)n[nH]c3c2)cc(N2C[C@@H](C(=O)Nc3ccccc3)CC[C@H]2C)n1 [GSK2298859]	80
COc1ccc(Nc2nccc(N3CCC(NC(=O)c4cc5ccccc5s4)C3)n2)cc1 (stereo not shown) [GSK1379738]	0
COc1ccc(CSc2nnc(-c3ccc4nccn4c3)o2)cc1C(F)(F)F	0

From publication PMC5540273 (PLoS ONE, 2017)
